Inconclusive results are not listed. The source made the active and inactive calls. Unless noted, the call rests on the fitted dose curve; in most records, active means well fitted curve in the direction sought with a large enough effect in the repeat runs; inconclusive means weak or mixed curves; inactive means no such curve, though single readings can be large; an effect the other way counts as inactive or inconclusive.
Tests used:
[1] = target: Aryl hydrocarbon receptor (Homo sapiens) (UniProt P35869); test: qHTS assay to identify small molecule that activate the aryl hydrocarbon receptor (AhR) signaling pathway (AID 743085);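 further: HG2L7.5c1 human HepG2 liver cells with stably integrated DRE-driven firefly reporter; series mostly up to about 70 µM; nearly all actives have a fitted effect of over 15% in size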
Chain of Aryl hydrocarbon receptor (Homo sapiens) (P35869 whole entry, looked up): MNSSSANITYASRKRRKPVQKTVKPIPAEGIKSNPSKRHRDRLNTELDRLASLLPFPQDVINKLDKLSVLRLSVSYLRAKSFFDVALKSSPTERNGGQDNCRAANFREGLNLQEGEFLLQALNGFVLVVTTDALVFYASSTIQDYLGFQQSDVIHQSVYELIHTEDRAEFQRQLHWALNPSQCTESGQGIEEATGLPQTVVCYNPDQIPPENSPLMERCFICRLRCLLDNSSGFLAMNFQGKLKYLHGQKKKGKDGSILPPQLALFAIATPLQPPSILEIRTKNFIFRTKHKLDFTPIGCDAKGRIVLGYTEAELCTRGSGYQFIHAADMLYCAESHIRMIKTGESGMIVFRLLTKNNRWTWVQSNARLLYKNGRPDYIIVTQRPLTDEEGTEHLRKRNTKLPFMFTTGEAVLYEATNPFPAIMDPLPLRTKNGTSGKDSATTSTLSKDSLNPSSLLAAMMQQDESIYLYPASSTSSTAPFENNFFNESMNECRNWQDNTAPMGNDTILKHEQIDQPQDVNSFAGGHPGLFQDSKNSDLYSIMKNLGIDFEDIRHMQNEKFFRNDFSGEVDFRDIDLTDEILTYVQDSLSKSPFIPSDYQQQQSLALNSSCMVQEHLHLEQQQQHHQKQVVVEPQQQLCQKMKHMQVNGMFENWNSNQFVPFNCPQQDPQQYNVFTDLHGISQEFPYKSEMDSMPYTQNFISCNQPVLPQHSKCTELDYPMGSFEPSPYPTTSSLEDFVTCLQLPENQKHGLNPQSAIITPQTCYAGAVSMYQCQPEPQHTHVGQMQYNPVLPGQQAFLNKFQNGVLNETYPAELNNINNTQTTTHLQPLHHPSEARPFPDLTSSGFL
Outline: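 Measured in HG2L7.5c1 cells: CellTiter-Fluor signal (30 min incubation, 37C) for viability, then luciferase luminescence (30 min, room temperature). Compound contact time was 24 h at 37C, following a 5 h pre-incubation.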

[2] = qHTS assay to identify small molecule that activate the aryl hydrocarbon receptor (AhR) signaling pathway - cell viability counter screen (AID 743086);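 further: HepG2 liver cells carrying the AhR DRE luciferase reporter; series mostly up to about 70 µM; nearly all actives have a fitted effect of over 45% in size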
Outline: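 HepG2-AhR-luc (HG2L7.5c1) cells, 4000/well, were preincubated 5 h at 37C, exposed to compound in qHTS format for 24 hr at 37C, then given CellTiter-Fluor for 30 min; viability was read as fluorescence in the reporter wells.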

[3] = target: Peroxisome proliferator-activated receptor gamma (Homo sapiens) (UniProt P37231); test: qHTS assay to identify small molecule agonists of the peroxisome proliferator-activated receptor gamma (PPARg) signaling pathway (AID 743094; active means well fitted activation curve with a large enough effect in the signal ratio in the repeat runs, not every such curve was filed as active; the % refers to the signal ratio)
Chain of Peroxisome proliferator-activated receptor gamma (Homo sapiens) (P37231 whole entry, looked up): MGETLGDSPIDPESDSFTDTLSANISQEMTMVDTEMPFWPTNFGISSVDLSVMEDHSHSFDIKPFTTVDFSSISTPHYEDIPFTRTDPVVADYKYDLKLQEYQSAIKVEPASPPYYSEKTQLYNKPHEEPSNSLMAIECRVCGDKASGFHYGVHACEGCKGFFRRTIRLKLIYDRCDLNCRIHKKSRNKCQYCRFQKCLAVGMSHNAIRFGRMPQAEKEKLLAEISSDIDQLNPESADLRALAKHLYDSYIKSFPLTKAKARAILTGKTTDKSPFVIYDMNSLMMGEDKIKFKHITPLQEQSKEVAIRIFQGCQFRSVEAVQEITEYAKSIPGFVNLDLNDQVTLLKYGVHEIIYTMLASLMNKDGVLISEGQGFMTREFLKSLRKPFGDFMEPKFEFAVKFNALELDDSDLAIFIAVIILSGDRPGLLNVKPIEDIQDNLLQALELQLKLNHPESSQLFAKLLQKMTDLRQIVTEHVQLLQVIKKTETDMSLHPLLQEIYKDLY
Outline: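 Following 5 h plating at 37C, PPARg-bla HEK293H cells receive compound or DMSO for 17 h; fluorescence intensity is recorded after LiveBLAzer B/G loading for 1 h at room temperature.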

[4] = target: Peroxisome proliferator-activated receptor gamma (Homo sapiens) (UniProt P37231); test: qHTS assay to identify small molecule antagonists of the peroxisome proliferator-activated receptor gamma (PPARg) signaling pathway (AID 743191; calls by dose curve; further: series mostly up to about 63 µM; nearly all actives have a fitted effect of over 30% in size)
Outline: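 GeneBLAzer PPARg UAS-bla HEK293H cells carrying a UAS-driven beta-lactamase reporter were plated at 3000 cells/well, preincubated 5 h at 37C, then given compound for 17 h at 37C; LiveBLAzer B/G FRET substrate was read after 1 h at room temperature.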

[5] = qHTS assay to identify small molecule antagonists of the peroxisome proliferator-activated receptor gamma (PPARg) signaling pathway - cell viability counter screen (AID 743194); further: nearly all actives have a fitted effect of over 55% in size
Outline: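 PPARg-UAS-bla HEK293H cells were plated, rested 5 h at 37 C, then treated with compounds plus rosiglitazone (50 nM final) for 17 h at 37 C; viability was then read by CellTiter-Glo luminescence after 30 min at room temperature.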

[6] = qHTS assay for small molecule agonists of the antioxidant response element (ARE) signaling pathway - cell viability counter screen (AID 743203; calls by dose curve; further: nearly all actives have a fitted effect of over 55% in size)
Outline: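 Compounds in DMSO were pinned onto ARE-bla HepG2 cells plated 5 hrs earlier at 2,000 cells/well. Sixteen hours later at 37C/5% CO2, CellTiter-Glo was added and luminescence measured after 30 min at room temperature.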

[7] = qHTS assay for small molecule activators of the heat shock response signaling pathway - cell viability counter screen (AID 743209); further: nearly all actives have a fitted effect of over 50% in size
Outline: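 Counter screen for cytotoxicity in HeLa HSE-bla reporter cells. Treatment was 5 h at 37 C; viability was detected by luminescent ATP assay (CellTiter-Glo) in the same wells as the beta-lactamase read.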

[8] = qHTS assay for small molecule activators of the heat shock response signaling pathway (AID 743210; active means well fitted activation curve with a large enough effect in the signal ratio in the repeat runs, with a control signal flat, not every such curve was filed as active; the % refers to the signal ratio; further: series mostly up to about 63 µM)
Outline: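 HSE-bla HeLa cells (beta-lactamase reporter under heat shock response elements) were exposed to compounds for 5 h at 37 C, then loaded with LiveBLAzer B/G FRET substrate for 2.5 h at room temperature before fluorescence reading.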

[9] = qHTS assay to identify small molecule agonists of the peroxisome proliferator-activated receptor delta (PPARd) signaling pathway - cell viability counter screen (AID 743211); further: nearly all actives have a fitted effect of over 55% in size
Outline: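 Following 5 h plating at 37 C and 5% CO2, PPARd UAS-bla HEK293H cells took up test compounds for 17 h. Viability was quantified by luminescence 30 min after CellTiter-Glo addition at room temperature.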

[10] = qHTS assay to identify small molecule antagonists of the peroxisome proliferator-activated receptor delta (PPARd) signaling pathway - cell viability counter screen (AID 743213); further: nearly all actives have a fitted effect of over 50% in size
Outline: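 Same-well viability: cells pre-incubated 5 h, dosed with compound plus 300 nM L165041, kept 17 h at 37 C, FRET substrate 2 h RT, then CellTiter-Glo 30 min RT and luminescence.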

[11] = qHTS assay to identify small molecule antagonists of the farnesoid-X-receptor (FXR) signaling pathway - cell viability counter screen (AID 743221; active means well fitted cell-killing curve with a large enough effect in the repeat runs, not every such curve was filed as active; further: nearly all actives have a fitted effect of over 50% in size)
Outline: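 Compound effects on cell number were measured as CellTiter-Glo luminescence in HEK 293T cells expressing FXR-UAS-bla, after 16 h at 37 C with 50 uM CDCA (final).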

[12] = target: Vitamin D3 receptor (Homo sapiens) (UniProt P11473); test: qHTS assay to identify small molecule agonists of the vitamin D receptor (VDR) signaling pathway (AID 743222; calls by dose curve)
Chain of Vitamin D3 receptor (Homo sapiens) (P11473 whole entry, looked up): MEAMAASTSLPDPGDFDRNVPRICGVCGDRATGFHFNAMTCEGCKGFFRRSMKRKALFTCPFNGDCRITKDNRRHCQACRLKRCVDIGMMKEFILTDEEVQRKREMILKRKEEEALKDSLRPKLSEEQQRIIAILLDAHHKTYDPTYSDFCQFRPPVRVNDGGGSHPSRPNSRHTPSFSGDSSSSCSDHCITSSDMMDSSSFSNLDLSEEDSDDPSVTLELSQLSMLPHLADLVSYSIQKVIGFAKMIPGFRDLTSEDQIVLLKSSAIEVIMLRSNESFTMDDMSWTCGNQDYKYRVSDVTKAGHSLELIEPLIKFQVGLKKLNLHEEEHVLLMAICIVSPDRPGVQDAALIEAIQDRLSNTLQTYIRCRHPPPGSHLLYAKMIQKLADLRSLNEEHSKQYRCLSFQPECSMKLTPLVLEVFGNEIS
Outline: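 VDR-bla cells were seeded, left 4 h, treated with compounds in DMSO for 16 h, incubated 2 h at RT with B/G FRET substrate, and read for fluorescence.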

[13] = target: Vitamin D3 receptor (Homo sapiens) (UniProt P11473); test: qHTS assay to identify small molecule antagonists of the vitamin D receptor (VDR) signaling pathway (AID 743223; active means well fitted inhibition curve with a large enough effect in the signal ratio in the repeat runs, not every such curve was filed as active; the % refers to the signal ratio)
Outline: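 Beta-lactamase activity in VDR-bla cells is measured by FRET substrate fluorescence (2 h, room temperature) after cells spend 16 h at 37C with test compound and 3 nM final 1alpha,25-dihydroxyvitamin D3.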

[14] = qHTS assay to identify small molecule agonists of the vitamin D receptor (VDR) signaling pathway - cell viability counter screen (AID 743224); further: series mostly up to about 63 µM; nearly all actives have a fitted effect of over 50% in size
Outline: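 Here cell health was gauged by luminescent ATP detection (CellTiter-Glo, 30 min RT) in VDR-bla cells that had been incubated with test compounds for 16 h at 37C and 5% CO2.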

[15] = qHTS assay for small molecule agonists of the antioxidant response element (ARE) signaling pathway (AID 743202; active means well fitted activation curve with a large enough effect in the signal ratio in the repeat runs, not every such curve was filed as active; the % refers to the signal ratio)
Outline: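 Read-out: LiveBLAzer B/G FRET substrate fluorescence after 2 h at room temperature, following 16 h compound treatment at 37 C of HepG2 cells carrying an ARE-driven beta-lactamase reporter.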

[16] = target: Peroxisome proliferator-activated receptor delta (Homo sapiens) (UniProt Q03181); test: qHTS assay to identify small molecule agonists of the peroxisome proliferator-activated receptor delta (PPARd) signaling pathway (AID 743212; calls by dose curve)
Chain of Peroxisome proliferator-activated receptor delta (Homo sapiens) (Q03181 whole entry, looked up): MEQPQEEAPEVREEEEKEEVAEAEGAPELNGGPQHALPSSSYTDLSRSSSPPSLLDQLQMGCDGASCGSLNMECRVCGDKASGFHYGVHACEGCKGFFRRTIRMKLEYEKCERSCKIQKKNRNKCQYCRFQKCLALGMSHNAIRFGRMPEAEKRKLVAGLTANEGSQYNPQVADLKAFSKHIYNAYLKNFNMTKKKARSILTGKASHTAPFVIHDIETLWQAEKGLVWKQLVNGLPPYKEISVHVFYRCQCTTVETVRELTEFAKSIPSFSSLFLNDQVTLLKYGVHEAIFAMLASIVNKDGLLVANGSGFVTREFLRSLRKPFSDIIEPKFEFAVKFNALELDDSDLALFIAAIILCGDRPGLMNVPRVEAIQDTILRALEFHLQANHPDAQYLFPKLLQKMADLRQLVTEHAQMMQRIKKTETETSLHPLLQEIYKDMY
Outline: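 GeneBLAzer PPARd UAS-bla HEK293H cells (beta-lactamase reporter under UAS control), plated and rested 5 h at 37 C, then exposed to compounds in DMSO at 37 C; LiveBLAzer B/G FRET substrate added, 2 h room temperature, fluorescence read.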

[17] = target: Peroxisome proliferator-activated receptor delta (Homo sapiens) (UniProt Q03181); test: qHTS assay to identify small molecule antagonists of the peroxisome proliferator-activated receptor delta (PPARd) signaling pathway (AID 743215; active means well fitted inhibition curve with a large enough effect in the signal ratio in the repeat runs, not every such curve was filed as active; the % refers to the signal ratio;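 further: cells stimulated with agonist L165041 at 300 nM final during compound exposure; series mostly up to about 62 µM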)
Outline: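 With L165041 present at 300 nM final, compounds were incubated 17 h at 37 C on PPARd UAS-bla HEK293H cells. A FRET-based beta-lactamase substrate was then applied for 2 h at room temperature and fluorescence intensity recorded.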

[18] = target: Bile acid receptor (Homo sapiens) (UniProt Q96RI1); test: qHTS assay to identify small molecule antagonists of the farnesoid-X-receptor (FXR) signaling pathway (AID 743217; active means well fitted inhibition curve with a large enough effect in the signal ratio in the repeat runs, not every such curve was filed as active; the % refers to the signal ratio)
Chain of Bile acid receptor (Homo sapiens) (Q96RI1 whole entry, looked up): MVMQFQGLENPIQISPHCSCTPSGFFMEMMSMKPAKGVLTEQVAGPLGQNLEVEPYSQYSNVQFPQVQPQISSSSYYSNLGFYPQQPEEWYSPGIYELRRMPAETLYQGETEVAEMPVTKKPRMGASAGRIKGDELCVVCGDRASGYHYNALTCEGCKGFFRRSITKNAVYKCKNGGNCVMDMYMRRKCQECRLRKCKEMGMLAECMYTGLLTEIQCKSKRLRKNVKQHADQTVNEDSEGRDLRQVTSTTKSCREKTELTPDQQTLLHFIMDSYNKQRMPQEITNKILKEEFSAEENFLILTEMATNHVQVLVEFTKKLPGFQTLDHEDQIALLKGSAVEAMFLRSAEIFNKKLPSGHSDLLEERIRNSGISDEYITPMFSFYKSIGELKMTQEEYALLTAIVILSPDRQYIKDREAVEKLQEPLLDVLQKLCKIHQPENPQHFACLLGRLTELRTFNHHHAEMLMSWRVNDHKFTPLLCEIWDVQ
Outline: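 In this cell-based antagonist screen, inhibition of CDCA-driven (50 uM final) UAS-beta-lactamase expression in HEK 293T cells was measured by FRET fluorescence following 16 h compound exposure at 37 °C.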

[19] = qHTS assay to identify small molecule agonists of the farnesoid-X-receptor (FXR) signaling pathway - cell viability counter screen (AID 743218); further: nearly all actives have a fitted effect of over 45% in size
Outline: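 After 16 h at 37 C with test compounds, FXR-bla HEK 293T cells were given LiveBLAzer B/G substrate for 2 h at RT and then CellTiter-Glo; luminescence was taken after 30 min.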

[20] = target: Bile acid receptor (Homo sapiens) (UniProt Q96RI1); test: qHTS assay to identify small molecule agonists of the farnesoid-X-receptor (FXR) signaling pathway (AID 743220; active means well fitted activation curve with a large enough effect in the signal ratio in the repeat runs, not every such curve was filed as active; the % refers to the signal ratio)
Outline: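 Beta-lactamase reporter under UAS control in GeneBLAzer FXR HEK 293T cells (5000/well) measured with LiveBLAzer FRET substrate after 2 h at room temperature. Compound exposure lasted 16 h at 37C.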

Measured: Potency

CCC(=O)OCCOc1ccccc1
not listed: [15] | [16] | [17] | [18] | [19] | [20]
inactive: all other assays above

CCCCCCCCCCCCCCCC/C=C/C1CC(=O)OC1=O (stereo not drawn)
not listed: [4] | [9] | [13]
inactive: all other assays above

CCOC(=O)CC
not listed: [9] | [10] | [12] | [13] | [15] | [19]
inactive: all other assays above

O=Cc1ccc(C(=O)O)cc1
inactive: [1] | [2] | [3] | [4] | [6] | [8] | [9] | [19] | [11] | [14]

CC(C)OC(=O)C(C(=O)OC(C)C)=C1SC=CS1
not listed: [8] | [9] | [11] | [15] | [18] | [20]
inactive: all other assays above

CCCCC(CC)CCC(CC(C)C)OS(=O)(=O)O (stereo not drawn)
not listed: [9] | [10] | [15] | [16] | [17]
inactive: all other assays above

CC(=O)Nc1ccc(S(=O)(=O)Nc2cc(C)on2)cc1
not listed: [4] | [17] | [19]
inactive: all other assays above

CCCCN=C(N)N=C(N)N
not listed: [7] | [12] | [13] | [15] | [17] | [18] | [19] | [20]
inactive: all other assays above

O=P(O)(O)C(O)(Cc1cccnc1)P(=O)(O)O
not listed: [4]
inactive: all other assays above

CCc1ccc(CC)cc1
not listed: [5] | [9] | [16] | [17] | [18] | [20]
inactive: all other assays above

Cc1ccccc1OCC(=O)O
not listed: [4] | [10] | [13] | [17]
inactive: all other assays above

CC1(C)CC(N)CC(C)(C)N1
not listed: [4] | [11] | [13]
inactive: all other assays above

NC(=O)CC[C@@H](N)C(=O)O
not listed: [6] | [9] | [12] | [15] | [18] | [20]
inactive: all other assays above

From PubChem BioAssay (Tox21)
